± gives the standard deviation.

What all share (conditions): modulator concentration 10 µM
Experiment [1] relates to RAW-Dual (murine macrophage reporter line). As to the kind of experiment: NF-kB reporter (SEAP) activity fold change vs agonist alone; higher = enhanced NF-kB activity. Put shortly: (§1)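 Overnight stimulation with a PRR agonist followed pre-incubation for 1 hour at 37 °C with compound at 10 μM final. This was done in RAW-Dual murine macrophage reporter cells seeded at 50 000 per well in 384-well plates. NF-κB (SEAP, QUANTI-Blue absorbance at 620 nm) and IRF (Lucia luciferase, QUANTI-Luc luminescence) were read from the supernatant. Each reporter's fold change relative to the mean agonist-only control on the same plate was averaged over replicate plates.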

Experiment [2] has the same test system. The experiment is described as follows: IRF reporter (Lucia luciferase) activity fold change vs agonist alone; higher = enhanced IRF activity. Put shortly:
as §1

Experiment [3] shares this test system. As to the kind of experiment: viability score (confluency relative to resting cells, overnight) (fraction); higher = more viable, active = viable (0.7 or more). The method, boiled down: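 RAW-Dual macrophages in 384-well plates were treated overnight with compound at 10 μM final. IncuCyte imaging recorded confluency, and IncuCyte software built two confluency masks across every imaged well. The viability score expresses confluency relative to resting cells and was judged against a cutoff, which a compound met only if both masks exceeded 70% of resting cells.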

[4] abbreviates: agonist: CpG ODN 1826 0.5 ug/mL.

For `Cc1[nH]c2ccc(Br)cc2c(=O)c1CN1CCOCC1`, the NF-kB reporter is 1.06 ± 0.062 in experiment [1] (setting [4]), 0.995 ± 0.11 in experiment [1] (agonist: LPS 0.1 ug/mL) and 0.972 ± 0.027 in experiment [1] (agonist: MPLA […]). Moreover, the IRF reporter in experiment [2] (agonist: 3'3'-cGAMP 10 ug/mL) stood at 1.01 ± 0.073; in experiment [2] (agonist: LPS 0.1 ug/mL) it was 0.973 ± 0.1; in experiment [2] (agonist: MPLA […]), 0.937 ± 0.16. Further, the viability score in experiment [3] was 0.995 (active).
For `CN1CCC(COc2cnc(-c3cccc(Cn4nc(-c5cccc(C#N)c5)ccc4=O)c3)nc2)CC1`, the NF-kB reporter in experiment [1] (setting [4]) turned out to be 0.884 ± 0.28; in experiment [1] (agonist: LPS 0.1 ug/mL) it was 1 ± 0.055; in experiment [1] (agonist: MPLA […]), 1.06 ± 0.082. Besides, the values for the IRF reporter in experiment [2] (agonist: 3'3'-cGAMP 10 ug/mL), in experiment [2] (agonist: LPS 0.1 ug/mL) and in experiment [2] (agonist: MPLA […]) were 0.713 ± 0.04, 1.11 ± 0.14 and 1.37 ± 0.36, respectively. In experiment [3], the viability score is 0.625 (inactive).
As for `COC(=O)C1=CN(CC2CCCO2)C=C(C(=O)OC)C1c1ccccc1Cl` (stereo not given), the values for the NF-kB reporter in experiment [1] (setting [4]), in experiment [1] (agonist: LPS 0.1 ug/mL) and in experiment [1] (agonist: MPLA […]) were 1.67 ± 0.13, 1.21 ± 0.069 and 2.32 ± 0.14, respectively. In addition, the results for the IRF reporter in experiment [2] (agonist: 3'3'-cGAMP 10 ug/mL), in experiment [2] (agonist: LPS 0.1 ug/mL) and in experiment [2] (agonist: MPLA […]) were 0.796 ± 0.051, 0.845 ± 0.066 and 0.686 ± 0.043, respectively. In addition, in experiment [3], the viability score was 0.982 (active).
As for `Cc1ccc2c(c1)C(=O)CC(O)(C(F)F)O2` (stereo not given), the NF-kB reporter in experiment [1] (setting [4]) turned out to be 0.922 ± 0.073; in experiment [1] (agonist: LPS 0.1 ug/mL), 1 ± 0.067; in experiment [1] (agonist: MPLA […]) it was 0.954 ± 0.062. The IRF reporter in experiment [2] (agonist: 3'3'-cGAMP 10 ug/mL) turned out to be 0.764 ± 0.12; in experiment [2] (agonist: LPS 0.1 ug/mL), 0.984 ± 0.089; in experiment [2] (agonist: MPLA […]) it was 0.959 ± 0.14. Moreover, the viability score in experiment [3] is 1 (active).
Regarding `O=c1cc(O)nc(SCc2c(F)c(F)c(F)c(F)c2F)[nH]1`, the NF-kB reporter in experiment [1] (setting [4]) was 1.01 ± 0.08; in experiment [1] (agonist: LPS 0.1 ug/mL), 0.913 ± 0.07; in experiment [1] (agonist: MPLA […]) it was 1.05 ± 0.049. The IRF reporter in experiment [2] (agonist: 3'3'-cGAMP 10 ug/mL) is 0.646 ± 0.066; in experiment [2] (agonist: LPS 0.1 ug/mL) it was 1.01 ± 0.1; in experiment [2] (agonist: MPLA […]), 1.03 ± 0.21. Also, the viability score in experiment [3] is 1 (active).
In the case of `OCCN1CCN(C(c2cccs2)c2ccc3cccnc3c2O)CC1` (stereo not given), the NF-kB reporter in experiment [1] (setting [4]) is 1.95 ± 0.14; in experiment [1] (agonist: LPS 0.1 ug/mL), 0.699 ± 0.036; in experiment [1] (agonist: MPLA […]), 0.66 ± 0.048. In addition, the IRF reporter in experiment [2] (agonist: 3'3'-cGAMP 10 ug/mL) worked out at 0.759 ± 0.049; in experiment [2] (agonist: LPS 0.1 ug/mL) it was 0.332 ± 0.027; in experiment [2] (agonist: MPLA […]), 0.26 ± 0.021. Besides, the viability score in experiment [3] is 0.155 (inactive).
With `CC(=O)Nc1nc(C2CC2)cc(-c2ccco2)c1C#N`, the NF-kB reporter came out at 1.38 ± 0.23 in experiment [1] (setting [4]), 1.09 ± 0.09 in experiment [1] (agonist: LPS 0.1 ug/mL) and 1.02 ± 0.08 in experiment [1] (agonist: MPLA […]). The figures for the IRF reporter in experiment [2] (agonist: 3'3'-cGAMP 10 ug/mL), in experiment [2] (agonist: LPS 0.1 ug/mL) and in experiment [2] (agonist: MPLA […]) were 0.937 ± 0.026, 1.16 ± 0.12 and 1.17 ± 0.12, respectively. For the same molecule, in experiment [3], the viability score is 1 (active).
Turning to `NS(=O)(=O)C#Cc1ccccc1`, the NF-kB reporter in experiment [1] (setting [4]) was found to be 0.0641 ± 0.011; in experiment [1] (agonist: LPS 0.1 ug/mL), 0.0588 ± 0.0047; in experiment [1] (agonist: MPLA […]) it was 0.159 ± 0.013. The IRF reporter in experiment [2] (agonist: 3'3'-cGAMP 10 ug/mL) turned out to be 0.0153 ± 0.0016; in experiment [2] (agonist: LPS 0.1 ug/mL) it was 0.0325 ± 0.0031; in experiment [2] (agonist: MPLA […]), 0.0392 ± 0.0098. Besides, in experiment [3], the viability score was 0.7 (active).
Regarding `NC(=O)CN1C(=O)C2C3c4ccccc4C(c4ccccc43)C2C1=O` (stereo not given), the figures for the NF-kB reporter in experiment [1] (setting [4]), in experiment [1] (agonist: LPS 0.1 ug/mL) and in experiment [1] (agonist: MPLA […]) were 1.1 ± 0.083, 0.962 ± 0.073 and 0.965 ± 0.036, respectively. For the same molecule, the IRF reporter in experiment [2] (agonist: 3'3'-cGAMP 10 ug/mL) turned out to be 0.938 ± 0.065; in experiment [2] (agonist: LPS 0.1 ug/mL), 0.946 ± 0.092; in experiment [2] (agonist: MPLA […]) it was 0.976 ± 0.15. The viability score in experiment [3] was 0.995 (active).
For the molecule `O=c1oc2c(O)c(O)cc3c(=O)oc4c(O)c(O)cc1c4c23`, the results for the NF-kB reporter in experiment [1] (setting [4]), in experiment [1] (agonist: LPS 0.1 ug/mL) and in experiment [1] (agonist: MPLA […]) were 1.05 ± 0.32, 0.944 ± 0.051 and 0.963 ± 0.1, respectively. The figures for the IRF reporter in experiment [2] (agonist: 3'3'-cGAMP 10 ug/mL), in experiment [2] (agonist: LPS 0.1 ug/mL) and in experiment [2] (agonist: MPLA […]) were 0.85 ± 0.055, 1.11 ± 0.12 and 1.1 ± 0.22, respectively. Also, the viability score in experiment [3] was 0.997 (active).
As to `COc1ccc(OC2CCN(C(=O)C3CCOC3)C2)nn1` (stereo not given), the NF-kB reporter in experiment [1] (setting [4]) was determined as 0.955 ± 0.12; in experiment [1] (agonist: LPS 0.1 ug/mL) it was 1.04 ± 0.1; in experiment [1] (agonist: MPLA […]), 0.949 ± 0.11. The results for the IRF reporter in experiment [2] (agonist: 3'3'-cGAMP 10 ug/mL), in experiment [2] (agonist: LPS 0.1 ug/mL) and in experiment [2] (agonist: MPLA […]) were 1 ± 0.083, 1.12 ± 0.072 and 1.23 ± 0.14, respectively. Further, in experiment [3], the viability score is 0.999 (active).
With `CC(C)(C)C1CCC(OC(=O)CCC(=O)O)CC1` (stereo not given), the values for the NF-kB reporter in experiment [1] (setting [4]), in experiment [1] (agonist: LPS 0.1 ug/mL) and in experiment [1] (agonist: MPLA […]) were 0.999 ± 0.16, 0.931 ± 0.073 and 0.903 ± 0.087, respectively. For the same molecule, the IRF reporter was 1.07 ± 0.049 in experiment [2] (agonist: 3'3'-cGAMP 10 ug/mL), 1.32 ± 0.21 in experiment [2] (agonist: LPS 0.1 ug/mL) and 1.32 ± 0.24 in experiment [2] (agonist: MPLA […]). Further, the viability score in experiment [3] is 0.997 (active).
Turning to `C#CCOC(=O)CCCC(=O)Nc1ccc([N+](=O)[O-])cc1Cl`, the NF-kB reporter in experiment [1] (setting [4]) came out at 0.957 ± 0.066; in experiment [1] (agonist: LPS 0.1 ug/mL), 1.01 ± 0.067; in experiment [1] (agonist: MPLA […]) it was 0.975 ± 0.062. Moreover, the IRF reporter came to 1.01 ± 0.036 in experiment [2] (agonist: 3'3'-cGAMP 10 ug/mL), 1.59 ± 0.11 in experiment [2] (agonist: LPS 0.1 ug/mL) and 1.3 ± 0.21 in experiment [2] (agonist: MPLA […]). The viability score in experiment [3] was 0.999 (active).
With `O=c1[nH]cnc2ccccc12`, the values for the NF-kB reporter in experiment [1] (setting [4]), in experiment [1] (agonist: LPS 0.1 ug/mL) and in experiment [1] (agonist: MPLA […]) were 0.416 ± 0.14, 0.159 ± 0.013 and 0.215 ± 0.019, respectively. Besides, the IRF reporter in experiment [2] (agonist: 3'3'-cGAMP 10 ug/mL) is 0.133 ± 0.013; in experiment [2] (agonist: LPS 0.1 ug/mL), 0.378 ± 0.098; in experiment [2] (agonist: MPLA […]) it was 0.0913 ± 0.014. The viability score in experiment [3] is 0.561 (inactive).
Take `Cc1cc(I)cc2c1NC(c1cccc([N+](=O)[O-])c1)C1CC=CC21` (stereo not given): the NF-kB reporter is 0.921 ± 0.079 in experiment [1] (setting [4]), 0.795 ± 0.058 in experiment [1] (agonist: LPS 0.1 ug/mL) and 0.867 ± 0.089 in experiment [1] (agonist: MPLA […]). In addition, the IRF reporter was found to be 0.497 ± 0.039 in experiment [2] (agonist: 3'3'-cGAMP 10 ug/mL), 1.17 ± 0.23 in experiment [2] (agonist: LPS 0.1 ug/mL) and 1.13 ± 0.25 in experiment [2] (agonist: MPLA […]). In addition, the viability score in experiment [3] was 1.02 (active).

The record behind these values is the supplement of paper PMC10646978.
